Compound activity from PubChem.
RORgamma inh: blocks mouse ROR gamma transcriptional activity; Drosophila S2 Gal4-RORgamma UAS-luciferase reporter, 20 h; AID 2551; 310,000 compounds, 5.4% hits; Potency, µM (top dose mostly 53.6 µM), inactives show top-dose activity change, negative = inhibition, hits mostly inhibitors; further: nearly all actives have a fitted effect of over 60% in size
Target sequence (P51450 whole entry, looked up, the tested form may be a part): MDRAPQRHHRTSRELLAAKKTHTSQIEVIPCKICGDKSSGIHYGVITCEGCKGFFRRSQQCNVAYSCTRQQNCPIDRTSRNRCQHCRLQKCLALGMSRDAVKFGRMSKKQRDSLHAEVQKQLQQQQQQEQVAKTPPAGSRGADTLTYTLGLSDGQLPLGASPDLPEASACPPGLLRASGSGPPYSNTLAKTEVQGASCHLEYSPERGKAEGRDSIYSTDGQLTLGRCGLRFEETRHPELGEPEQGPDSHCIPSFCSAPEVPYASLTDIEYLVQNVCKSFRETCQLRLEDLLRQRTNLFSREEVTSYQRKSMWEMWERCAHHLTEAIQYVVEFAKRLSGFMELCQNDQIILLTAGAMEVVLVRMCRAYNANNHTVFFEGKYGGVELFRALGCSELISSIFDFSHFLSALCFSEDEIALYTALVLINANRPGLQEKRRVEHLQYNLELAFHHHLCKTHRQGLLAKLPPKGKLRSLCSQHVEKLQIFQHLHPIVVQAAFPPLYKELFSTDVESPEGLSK
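Compounds are pin-transferred onto Drosophila Schneider cells expressing a copper-inducible Gal4–ROR gamma transactivation domain fusion. After 1 hr, copper sulfate is added to 700 uM final; luciferase is read 20 hr later.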
KinaseGlo FLuc: Kinase-Glo luciferase inhibition (counter-screen); Potency, µM (titrated, usually from 38.3 µM), for inactives: at the top dose activity change, negative = inhibition, actives largely listed as inhibitors; Q27757; 200,000 compounds, 0.28% hits; Kinase-Glo luciferase, ATP luminescence, 8 min; further: nearly all actives have a fitted effect of over 60% in size
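Luminescence was the read-out, taken after 8-minute incubation at ambient temperature. Luciferase turned over luciferin with 10 uM ATP in imidazole pH 7.2 buffer containing KCl, MgCl2, Tween 20 and BSA.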
Gal4-VP16 FLuc: counter-screen for ROR gamma inhibitors: Gal4-VP16 reporter; Potency, µM (titrated, usually from 53.6 µM), without a hit: at the highest dose activity, negative = inhibition, hits mostly inhibitors; Drosophila S2 Gal4-VP16 UAS-luciferase, luminescence, 20 h; 310,000 compounds, 3.5% hits;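 further: Gal4-VP16 expression switched on by copper sulfate through the metallothionein promoter; nearly all actives have a fitted effect of over 50% in size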
The depositor's hits bear a star; ? = inconclusive; / = no result shown; [ ] = dose if it differs, or a comment. Compounds with a hit are over-represented: about 6.4% of the library has one in this group of screens. The call rests on the fitted dose curve; in most records, active means well fitted curve in the direction sought with a large enough effect; inconclusive means small, poorly fitted or top-dose-only effect, or another doubt; inactive means no such curve, though single readings can be large; an effect the other way counts as inactive or inconclusive. On the % scale 0 is the no-effect control and ±100 the full control effect; potency means the concentration at half of the fitted maximal effect.

SMILES	RORgamma inh	KinaseGlo FLuc	Gal4-VP16 FLuc
Cn1c(=O)c2sccc2n2c(CCCC(=O)N3CCN(c4ccccn4)CC3)nnc12	0%	/	-6%
OC1OC[C@@H](O)[C@H](O)[C@@H]1O (some centres not stated)	1%[10 µM]	/	0%
CCOC(=O)c1ccc(NC(=O)CC2OCCN(CC)C2=O)cc1 (configuration not stated)	20µM*	-1%	?
CC(NC(=S)NC1CCC(C(C)(C)C)CC1)c1ccccc1 (configuration not stated)	1.6µM*	/	2.8µM*
CC(=O)/C(=C/c1ccccc1)C(=O)Nc1ccccc1C	?	3%	?
COc1ccc(C(=O)CCN2CCCCCC2)cc1	3.2µM*	-4%	5µM*
CC(C)(C)c1cccc(C2(O)C(=O)c3ccccc3C2=O)c1O	-27%	/	13µM*
Cc1cc(C)cc(NC(=S)N2CCN(c3ncc(C(F)(F)F)cc3Cl)CC2)c1	3.5µM*	/	-26%
CCOc1ccc(-n2ccnc2SCC(=O)Nc2nnc(CC)s2)cc1	10µM*	-4%	4%
O=C(CCC(=O)Nc1ccc(Br)cc1)N/N=C/c1ccccc1F	-11%	/	-2%
Cc1noc(NS(=O)(=O)c2ccc(NC(=O)CSc3nnc(-c4ccccc4)n3C3CCCCC3)cc2)c1C	-3%	1%	-12%
COc1ccccc1/C=C/C=N/n1c(-c2ccccn2)n[nH]c1=S	?	/	2%
CCCn1c(-c2ccc(F)cc2)nc2c(NCCCN3CCCCC3C)nc(C)nc21 (configuration not stated)	-28%	-2%	-12%
COc1cc2c(cc1OC)CN(c1ccc([N+](=O)[O-])cc1C#N)CC2	16%	-1%	22%
Oc1ccccc1C(=S)N1CCN(C(=S)c2ccccc2O)CC1	0%	/	0%
O=C(NCc1ccccn1)C1C2C=CC(C2)C1C(=O)Nc1ccc(F)cc1 (configuration not stated)	16%	1%	11%
Cc1ccc(NC(=O)c2ccc(NS(=O)(=O)/C=C/c3ccccc3)cc2)nc1	-5%	/	14%
CCNc1nc(NCC)nc(N/N=C/c2ccc(O)c(O)c2)n1	?	1%	-20%
CNC(=O)CC1C(=O)N(Cc2ccccc2)C(=S)N1NC(=O)c1cccc(F)c1 (configuration not stated)	?	-2%	-8%
CCN1CCCc2cc(CN(CCN3CCOCC3)C(=S)Nc3ccccc3C)ccc21	5%	1%	-10%[10 µM]
COc1ccc2c(c1)O[C@@H](c1cccc(C(F)(F)F)c1)[C@H](OC(=O)N[C@H](C)C1CCCCC1)C2=O	?	-1%	?
CC(/C=C1\SC(=S)N(CCCC(=O)Nc2ccc(C(=O)O)cc2)C1=O)=C\c1ccccc1	-4%	2%	-22%
CCNC(=S)N(Cc1ccco1)Cc1cc2cc(OCC)ccc2[nH]c1=O	18µM*	-1%	?
Cc1cc(C)c2sc(NC(=O)c3ccc(N4C(=O)CCC4=O)cc3)nc2c1	0.11µM*	/	?
CCC1=C2CC[C@H]3C(=O)N(c4ccccc4)C(=O)[C@H]3[C@H]2[C@@]2(C)C(=O)N(CC(=O)OC)C(=O)N2C1=O	3%	-6%	2%
SMILES	RORgamma inh	KinaseGlo FLuc	Gal4-VP16 FLuc
CN1CCc2ccccc2[C@@H]1Cc1ccccc1NC(=O)c1sc2ccccc2c1Cl	/	-11%[7.66 µM]	/
CCCOc1ccc(-c2nc(=S)[nH][nH]2)cc1	0%	7%	-26%
CCCc1cc(=O)oc2cc(OCC(=O)NCCCN3CCCC3=O)ccc12	4%	/	-5%
COc1cc(OC)c(NC(=O)c2csc(C)c2)cc1Cl	6%	/	2%
COc1ccc(OCCN2C(=O)NC3(CCc4ccccc4C3)C2=O)cc1 (configuration not stated)	4%[10 µM]	0%	-5%
O=C(O)[C@@H]1CCCN1Cc1c[nH]c2ccccc12	/	-5%[7.66 µM]	/
CC(C)c1ccc(NC(=O)CN2C(=O)NC3(CCCC3)C2=O)cc1	0%	/	4%
O=c1cc(Cl)[nH]c(=O)n1Cc1ccccc1	18%	/	-5%
Cc1ccc(S(=O)(=O)Nc2cccc3cccnc23)cc1	1.1µM*	-6%	1.8µM*
CCN(CC)c1ccc(-c2n[nH]c(=S)n2-c2ccccc2)cc1	1.6µM*	3%	-17%
CCCCOC(=O)CCc1c(C)n[nH]c1C	-15%	/	-5%
CC(C)c1ccc(-n2cnn(-c3ncccc3[N+](=O)[O-])c2=O)cc1	-5%	-7%	-7%[10 µM]
S=c1[nH]nc(COc2ccccc2)n1Cc1ccccc1	1.6µM*	-3%	6.3µM*
Fc1ccccc1NC(=S)NN(Cc1ccccc1)c1ccccc1	4.5µM*	-5%	10µM*
Cc1cc(C)c(S(=O)(=O)N/N=C/c2ccc([N+](=O)[O-])o2)c(C)c1	?	/	20µM*
